Screens as filed in PubChem BioAssay.
Pf Dd2 growth: inhibitors of Plasmodium falciparum Dd2 growth | P. falciparum Dd2 growth, SYBR Green, 72 h | 120,000 tested, 4.3% active | Potency, µM (titrated, usually from 28.9 µM), for inactives: at the top dose activity, negative = inhibition, hits mostly inhibitors; active means well fitted inhibition curve with a large enough effect;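 further: plate controls were DMSO vehicle for no effect and reference drug for full effect; nearly all actives have a fitted effect of over 65% in size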
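Infected erythrocytes (Dd2, 0.3% parasitemia, 2.5% hematocrit final) are added to compound in RPMI-1640/Albumax II medium, grown 72 h at 37C in low oxygen, then lysed with saponin/Triton-X containing SYBR Green and read by fluorescence.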
* = called active by the depositor; [ ] = dose if it differs, or a comment. The sample as a whole holds a higher share of hits than the screen did. Potency means the concentration at half of the fitted maximal effect.

Screening N#Cc1ccc(S(=O)(=O)N2CCCOCCNC(=O)[C@@H]3CCC[C@@H]32)cc1 returned Pf Dd2 growth -5%.
For Cc1ccccc1C(=O)NCc1nnc2c(-c3nc(C(C)C)no3)cccn12 the results were Pf Dd2 growth inactive.
Screening CC[C@H]1CN(C(=O)Nc2ccccc2)CC[C@H]1CC(=O)N(C)CC#N returned Pf Dd2 growth -20%[44.1 µM].
For NC(=O)c1ccccc1NC(=O)CN1c2ccccc2S(=O)(=O)c2ccccc21 the results were Pf Dd2 growth 10µM*.
Screening COc1cc2c(cc1OC)C(CNC(=O)c1cccc(F)c1)N(C(=O)Nc1ccc(C)cc1)CC2 (stereo not drawn) returned Pf Dd2 growth inactive.
COc1ccc(CNC(=O)C(C)C2CCOCC2)c(OC)c1 (stereo not drawn) was read as Pf Dd2 growth 11%.
Cc1ccc2nc(-c3cccnc3)c(Nc3ccc(C(C)C)cc3)n2c1 was read as Pf Dd2 growth 18%.
Screening NCC(=O)N1Cc2ccccc2CC2(CCN(CC3CCNC3)C2)C1 (stereo not drawn) returned Pf Dd2 growth 15%.
Screening O=C1[C@H]2CN(Cc3cccc(Cl)c3F)C[C@H]2C(=O)N1CCc1ccccc1 returned Pf Dd2 growth 20%.
For COc1ccc(C2=NOC3(CCN(C(=O)c4ccc(C)cc4)C3)C2)cc1 (stereo not drawn) the results were Pf Dd2 growth inactive.
COCc1ccc2c(c1)c(OC(C)(C)C(=O)NC1CCN(C)CC1)nn2CCC(C)C was read as Pf Dd2 growth -22%[44.1 µM].
Cc1ccc2c(CN3CCN(Cc4ccccc4Cl)CC3)cc(=O)oc2c1 was read as Pf Dd2 growth inactive.
Fc1ccccc1N1CCN(c2ncc3c(n2)CCN(Cc2ccc(Br)s2)C3)CC1 was read as Pf Dd2 growth -9%.
For CN1C(=O)COC[C@@H]1[C@H](O)c1ccc(NC(=O)c2cnccn2)cc1 the results were Pf Dd2 growth -16%[44.1 µM].
For Cc1oc2c(c1C(=O)N1CCCCCC1)CN(Cc1cccc(F)c1)CC2 the results were Pf Dd2 growth 4µM*.
`Cc1ccc(NC(=O)c2cnn3c2NC(c2ccccc2)=CC3c2ccccc2)cc1` (stereo not drawn) gave Pf Dd2 growth inactive.
`Cc1ccc(-c2nn3c(C)nnc3c3ccccc23)cc1S(=O)(=O)NC(C)(C)CO` gave Pf Dd2 growth -29%.
Screening O=C(NCCn1ccnc1-c1cc2n(n1)CCNC2)c1ccncc1 returned Pf Dd2 growth 15%.
Screening O=C(OCc1ccccc1)N1CCC(Oc2cnc3c(ccn3-c3cncnc3)c2)CC1 returned Pf Dd2 growth inactive.
For COc1ccc(NC(=O)c2c(NC(=O)c3cccc(C)c3)sc3c2CCC3)cc1 the results were Pf Dd2 growth -10%.
For O=C(Nc1nccs1)c1ccc2c(c1)OCCN(C1CCC1)C2 the results were Pf Dd2 growth 7.9µM*.
COc1ccc(CNC(=O)c2cc(-c3ccc(Br)s3)nc3ccccc23)cc1 was read as Pf Dd2 growth 232%[5.79 µM].
COc1cc(OC)cc(C(=O)N2CCC(n3cc(-c4nc(-c5ccccc5)no4)nn3)C2)c1 (stereo not drawn) was read as Pf Dd2 growth 169%.
Screening Cc1ccc(-n2nc(C)c3c(C)c(CCC(=O)NCc4cccc(Cl)c4)c(C)nc32)cc1C returned Pf Dd2 growth -6%.
`O=S(=O)(c1cccnc1)N1CC(c2noc(C3CCCN3CC3CC3)n2)C1` (stereo not drawn) gave Pf Dd2 growth 6.3µM*.
Screening O=C(Nc1ccc2c(c1)OCCO2)N1CCC(c2nc(C3CCOCC3)no2)CC1 returned Pf Dd2 growth inactive.
Cc1ccc2ncc(S(=O)(=O)c3ccccc3)c(N3CCCCC3C)c2c1 (stereo not drawn) was read as Pf Dd2 growth 10µM*.
`CCOc1ccc(NC(=O)Nc2nnc(N3CCCCC3C)s2)cc1` (stereo not drawn) gave Pf Dd2 growth 11µM*.
Screening O=C(NCc1ccccc1)C1=NO[C@@H]2CN(Cc3ccc(O)c(Cl)c3)C[C@H]12 returned Pf Dd2 growth -26%[44.1 µM].
For CCN1c2cc(C(=O)NC3CCCC3)ccc2C(=O)N2CCCCC21 (stereo not drawn) the results were Pf Dd2 growth -10%.
Screening Cc1cccc(CC(=O)N2C[C@@H](F)C[C@H]2C(=O)N2CCCCC2)c1 returned Pf Dd2 growth inactive.
For Cc1cc(Nc2cccc(Cl)c2)nc2ccc(NC(=O)c3ccc(F)cc3Cl)cc12 the results were Pf Dd2 growth -8%.
For Cn1ncc(N2CCC(NC(=O)CC3CCCC3)CC2)cc1=O the results were Pf Dd2 growth -11%.
O=C(NC1CCCCC1)c1ccc(CSc2nc3cccnc3n2Cc2cccc(F)c2)cc1 was read as Pf Dd2 growth 11µM*.
Cc1ccc2nc(-c3ccccn3)c(Nc3ccc(F)cc3)n2c1 was read as Pf Dd2 growth 4µM*.
For COc1ccc(C(=O)N2CCC3(CC2)CC(Cc2nc(-c4ccccc4)no2)CCO3)cc1 (stereo not drawn) the results were Pf Dd2 growth inactive.
For CCn1c(CO)nnc1C1CC(NC(=O)Cc2c(C)[nH]c(=O)[nH]c2=O)C1 (stereo not drawn) the results were Pf Dd2 growth 1%.
`CCS(=O)(=O)Nc1ccc(C2(C(=O)NCc3cccnc3)CCCCC2)cc1` gave Pf Dd2 growth -19%.
Cc1cnc(C2CCC2)n1CC1CCN(C(=O)C(C)c2ccccc2)CC1 (stereo not drawn) was read as Pf Dd2 growth 8.9µM*.
`CC(=O)NCCCC(=O)N1CCOC2(CCN(C(=O)CCCN)CC2)C1` gave Pf Dd2 growth -4%.
COc1ccc([C@H]2C[C@@H](O)[C@@H](O)[C@@H]2NCc2ccccc2)cc1 was read as Pf Dd2 growth -1%[44.1 µM].
For COC[C@@H]1CN(S(=O)(=O)c2ccc(C)cc2C)C[C@H]1C(N)=O the results were Pf Dd2 growth -12%.
CCNC(=O)c1n[nH]c2c1CN(C(=O)c1cccc(Cl)c1)CC2 was read as Pf Dd2 growth inactive.
C#CCNC(=O)c1nc(-c2cccc(C(F)(F)F)c2)c2cnccn12 was read as Pf Dd2 growth 3.5µM*.
`OCCn1cnc2cc(-c3n[nH]c(C4CCOC4)n3)ccc21` (stereo not drawn) gave Pf Dd2 growth -20%.
Screening Cc1ccc(-c2nnc(C3CN(C(=O)CC(C)(C)C)CC34CCOCC4)o2)cc1 (stereo not drawn) returned Pf Dd2 growth -15%.
For COCCNc1cc(N2CCN(C3CCCCC3)CC2)c2noc3c2c1C(=O)c1ccccc1-3 the results were Pf Dd2 growth 0.89µM*.
Screening COCC1CN(C(C)=O)CC12CCN(S(=O)(=O)c1cnc[nH]1)CC2 (stereo not drawn) returned Pf Dd2 growth -9%.
Screening Cc1cnc(C(=O)NC2C[C@H]3CC[C@@H](C2)N3C(=O)c2cc(F)cc(F)c2)cn1 (stereo partly drawn) returned Pf Dd2 growth inactive.
COCCN1C(=O)[C@H]2CN(Cc3ccc(F)c(F)c3)C[C@H]2C1=O was read as Pf Dd2 growth -2%.
Screening Cc1noc(C)c1-c1cc2cc(C(C)C)oc2c(-c2cccc(CO)c2)n1 returned Pf Dd2 growth -6%[44.1 µM].
